Measured values from PubChem BioAssay AID1159580 (chemical genetic matrix, 2015).
Screen size: about 5,500 compounds; about 2,000 (36%) were called active. Inconclusive results (about 18%) are left out. Rule as the data show it: active = normalized growth mostly below about 0.91 (no sharp cut-off); inconclusive = no clear call, values can overlap the other calls; inactive = mostly above about 0.92. This is one part of the list.

Experiment: chemical genetic growth profiling, strain panel (AID 1159580);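 also: tested at 20 µM; growth read once vehicle control cultures reached saturation at 30 °C; 1 = growth at the plate median or of vehicle wells; lower values mean less growth of the strain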
Settings: growth OD

Measured: normalized growth

COc1ccc(C(=O)CC(=O)c2ccc(C(C)(C)C)cc2)cc1
active: S. cerevisiae deletion strains, locus YLR262C, strain YPT6 (second series), hits give low values 0.801
inactive: S. cerevisiae deletion strains, locus YJR075W, strain HOC1, hits give low values 0.936 | S. cerevisiae deletion strains, locus YKL009W, strain mrt4, hits give low values 1.02 | S. cerevisiae deletion strains, locus YKL068W, hits give low values 0.996 | S. cerevisiae deletion strains, locus YKL085W, strain MDH1 (second series), hits give low values 0.989 | S. cerevisiae deletion strains, locus YKL085W, strain MDH1, hits give low values 0.989 | S. cerevisiae deletion strains, locus YKL160W, strain elf1, hits give low values 0.982 | S. cerevisiae deletion strains, locus YKL190W, strain CNB1, hits give low values 0.986 | S. cerevisiae deletion strains, locus YKR001C, strain vps1, hits give low values 1 | S. cerevisiae deletion strains, locus YKR026C, strain gcn3, hits give low values 0.988 | S. cerevisiae deletion strains, locus YKR091W, strain srl3, hits give low values 0.99 | S. cerevisiae deletion strains, locus YLL001W, strain dnm1, hits give low values 0.998 | S. cerevisiae deletion strains, locus YLL026W, hits give low values 0.998 | S. cerevisiae deletion strains, locus YLL041C, strain sdh2, hits give low values 0.972 | S. cerevisiae deletion strains, locus YLR027C, strain aat2, hits give low values 0.988 | S. cerevisiae deletion strains, locus YLR039C, strain RIC1, hits give low values 0.884 | S. cerevisiae deletion strains, locus YLR058C, strain SHM2, hits give low values 1.01 | S. cerevisiae deletion strains, locus YLR102C, strain apc9, hits give low values 1 | S. cerevisiae deletion strains, locus YLR113W, strain HOG1, hits give low values 0.969 | S. cerevisiae deletion strains, locus YLR221C, strain rsa3, hits give low values 0.937 | S. cerevisiae deletion strains, locus YLR258W, strain gsy2, hits give low values 0.971 | S. cerevisiae deletion strains, locus YLR262C, strain YPT6, hits give low values 0.903 | S. cerevisiae deletion strains, locus YLR268W, strain sec22, hits give low values 1 | S. cerevisiae deletion strains, locus YLR320W, strain mms22, hits give low values 0.956 | S. cerevisiae deletion strains, locus YLR330W, strain CHS5, hits give low values 1 | S. cerevisiae deletion strains, locus YLR342W, strain FKS1 (second series), hits give low values 1.1 | S. cerevisiae deletion strains, locus YLR342W, strain FKS1, hits give low values 0.992 | S. cerevisiae deletion strains, locus YLR357W, strain rsc2, hits give low values 1.03 | S. cerevisiae deletion strains, locus YLR370C, strain arc18, hits give low values 1 | S. cerevisiae deletion strains, locus YLR371W, strain rom2, hits give low values 1.01 | S. cerevisiae deletion strains, locus YLR384C, strain iki3, hits give low values 1.01 | S. cerevisiae deletion strains, locus YLR418C, strain cdc73, hits give low values 0.952 | S. cerevisiae deletion strains, locus YML016C, strain PPZ1, hits give low values 1 | S. cerevisiae deletion strains, locus YML032C, strain rad52, hits give low values 1 | S. cerevisiae deletion strains, locus YML120C, strain ndi1, hits give low values 1 | S. cerevisiae deletion strains, locus YML124C, strain tub3, hits give low values 1 | S. cerevisiae deletion strains, locus YMR058W, strain fet3, hits give low values 0.996 | S. cerevisiae deletion strains, locus YMR078C, strain ctf18, hits give low values 1.01 | S. cerevisiae deletion strains, locus YMR125W, strain sto1, hits give low values 0.977 | S. cerevisiae deletion strains, locus YMR129W, hits give low values 0.983 | S. cerevisiae deletion strains, locus YMR205C, strain PFK2, hits give low values 0.97 | S. cerevisiae deletion strains, locus YMR223W, strain ubp8, hits give low values 1 | S. cerevisiae deletion strains, locus YMR231W, strain pep5, hits give low values 1.02 | S. cerevisiae deletion strains, locus YMR263W, strain SAP30, hits give low values 0.988 | S. cerevisiae deletion strains, locus YMR307W, strain GAS1, hits give low values 0.746 | S. cerevisiae deletion strains, locus YNL067W, strain RPL9B, hits give low values 0.912 | S. cerevisiae deletion strains, locus YNL071W, strain lat1, hits give low values 0.998 | S. cerevisiae deletion strains, locus YNL128W, strain TEP1, hits give low values 0.98 | S. cerevisiae deletion strains, locus YNL153C, strain GIM3, hits give low values 0.996 | S. cerevisiae deletion strains, locus YNL183C, strain NPR1, hits give low values 0.958 | S. cerevisiae deletion strains, locus YNL209W, strain ssb2, hits give low values 1.02 | S. cerevisiae deletion strains, locus YNL233W, strain BNI4, hits give low values 0.995 | S. cerevisiae deletion strains, locus YNL248C, strain rpa49, hits give low values 0.963 | S. cerevisiae deletion strains, locus YNL250W, strain rad50, hits give low values 0.993 | S. cerevisiae deletion strains, locus YNL271C, strain bni1, hits give low values 1 | S. cerevisiae deletion strains, locus YNL298W, strain CLA4, hits give low values 1.02 | S. cerevisiae deletion strains, locus YNL307C, strain MCK1, hits give low values 1.01 | S. cerevisiae deletion strains, locus YNL322C, strain KRE1 (second series), hits give low values 1.01 | S. cerevisiae deletion strains, locus YNL322C, strain KRE1, hits give low values 0.994 | S. cerevisiae deletion strains, locus YNR049C, strain mso1, hits give low values 0.987 | S. cerevisiae deletion strains, locus YNR052C, strain pop2, hits give low values 1.01 | S. cerevisiae deletion strains, locus YOL006C, strain TOP1, hits give low values 0.82 | S. cerevisiae deletion strains, locus YOL012C, strain htz1 1.06 | S. cerevisiae deletion strains, locus YOL147C, strain pex11, hits give low values 1 | S. cerevisiae deletion strains, locus YOR001W, strain rrp6, hits give low values 0.979 | S. cerevisiae deletion strains, locus YOR061W, strain CKA2, hits give low values 1 | S. cerevisiae deletion strains, locus YOR069W, strain VPS5, hits give low values 1 | S. cerevisiae deletion strains, locus YOR070C, strain gyp1, hits give low values 0.986 | S. cerevisiae deletion strains, locus YOR080W, strain dia2, hits give low values 1.01 | S. cerevisiae deletion strains, locus YOR083W, strain WHI5, hits give low values 0.98 | S. cerevisiae deletion strains, locus YOR106W, strain vam3, hits give low values 0.904 | S. cerevisiae deletion strains, locus YOR136W, strain idh2, hits give low values 0.99 | S. cerevisiae deletion strains, locus YOR144C, strain elg1, hits give low values 1 | S. cerevisiae deletion strains, locus YOR184W, strain ser1, hits give low values 0.955 | S. cerevisiae deletion strains, locus YOR231W, strain MKK1, hits give low values 1.01 | S. cerevisiae deletion strains, locus YOR265W, strain rbl2, hits give low values 0.998 | S. cerevisiae deletion strains, locus YOR270C, strain vph1, hits give low values 0.827 | S. cerevisiae deletion strains, locus YOR290C, strain snf2, hits give low values 0.991 | S. cerevisiae deletion strains, locus YOR316C, strain cot1, hits give low values 1 | S. cerevisiae deletion strains, locus YPL051W, strain arl3, hits give low values 0.992 | S. cerevisiae deletion strains, locus YPL055C, strain LGE1, hits give low values 0.88 | S. cerevisiae deletion strains, locus YPL078C, strain atp4, hits give low values 0.998 | S. cerevisiae deletion strains, locus YPL106C, strain sse1, hits give low values 1 | S. cerevisiae deletion strains, locus YPL240C, strain hsp82, hits give low values 0.995 | S. cerevisiae deletion strains, locus YPL241C, strain CIN2, hits give low values 0.988 | S. cerevisiae deletion strains, locus YPL256C, strain CLN2, hits give low values 1 | S. cerevisiae deletion strains, locus YPR119W, strain clb2, hits give low values 0.998 | S. cerevisiae deletion strains, locus YPR141C, strain kar3, hits give low values 0.996 | S. cerevisiae deletion strains, locus YPR163C, strain tif3, hits give low values 1.01 | S. cerevisiae deletion strains, locus YPR167C, strain met16, hits give low values 1 | S. cerevisiae deletion strains, strain wtn01, hits give low values 0.996 | S. cerevisiae strains, strain wild type, hits give low values 0.975
